# Screens deposited in PubChem by several laboratories.
# hcDAF12 agonist – activates DAF-12 receptor from parasite H. contortus. 370,000 compounds, 1.4% hits. activation, % at 6.8 µM. HEK293 hcDAF-12 lit1-tk-luc reporter, luminescence; 0% DMSO, 100% Δ7-dafachronic acid. AID 652067;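 active = activation above the mean of all tested compounds plus 3 SD, cut at about 5.5% in these data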;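 note: 100% = response to 3 µM Δ7-dafachronic acid high control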
# ssDAF12 agonist – activators of S. stercoralis DAF-12 nuclear receptor; AID 652126; activation, % at 6.8 µM; 370,000 compounds, 1% hits; HEK293 ssDAF-12/GRIP1 lit1-tk-luc reporter, luminescence; % of 3 µM dafachronic acid response;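 active = activation above the mean over all tested compounds plus 3 SD, cut at about 0.9% in these data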;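 note: 0% = DMSO-only wells and 100% = 3 µM delta7-dafachronic acid wells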
# DAX1 inh-1 – DAX1 (NR0B1) inhibition, primary screen | AID 652010 | inhibition, % at 6.8 µM | 370,000 compounds, 1.1% hits | HEK293T StAR-luciferase reporter, SF-1/DAX-1 repression relief;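 active = inhibition above the mean over all tested compounds plus 3 SD, cut at about 3.6% in these data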;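 note: 0% = DAX-1 cells with DMSO and 100% = cells lacking DAX-1 with DMSO; higher inhibition means more luminescence from relief of DAX-1 repression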
# NR1D1 modulator – modulators of human Rev-erb alpha DNA binding. activity, % at 10 µM. AID 1259318. 370,000 compounds, 0.79% hits. Rev-erbα–FITC-DNA binding, fluorescence polarization, 90 min;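 active = activity above about 14%, limit read from the data; passing the limit was not always enough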;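 note: 0% = DMSO wells with 35 nM protein and 100% = DMSO wells with 750 nM protein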
# hgDAF-12 ag – hgDAF-12 agonism, primary luciferase screen | 370,000 compounds, 1.8% hits | AID 687014 | HEK293 GAL4-hgDAF12 UAS-luciferase reporter, agonist luminescence; normalized to butyrate control | activation, % at 6.8 µM;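 active = activation above a cutoff set at the mean of all screened compounds plus 3 SD, cut at about 10% in these data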;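 note: 0% = DMSO wells and 100% = sodium butyrate wells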
# DAX1 inh-2 – inhibitors of human orphan nuclear receptor DAX1 (NR0B1) | P51843 | HEK293 Gal4-DAX1 luciferase reporter, luminescence | inhibition, % at 6.75 µM | 340,000 compounds, 0.99% hits | AID 504766;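 active = inhibition above the mean over all tested compounds plus 3 SD, cut at about 4.2% in these data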;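 note: 0% = DAX1-transfected cells with DMSO and 100% = empty-vector control cells with DMSO; inhibition shows as a rise in luminescence from relieved DAX1 repression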
# Target sequence (P51843 207-470 limits assumed): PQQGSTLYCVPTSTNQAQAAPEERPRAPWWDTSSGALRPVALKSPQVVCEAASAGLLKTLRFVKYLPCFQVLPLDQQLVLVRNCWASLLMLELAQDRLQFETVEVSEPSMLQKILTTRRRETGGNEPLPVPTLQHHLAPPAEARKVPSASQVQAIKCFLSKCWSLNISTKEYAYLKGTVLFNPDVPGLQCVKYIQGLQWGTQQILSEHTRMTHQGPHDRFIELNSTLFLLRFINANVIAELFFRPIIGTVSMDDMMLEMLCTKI
# Numbers without * were called inactive; x = not tested or not shown. The list is not random: actives were taken first. Their share in the collection is about 4.8%.
SMILES,hcDAF12 agonist,ssDAF12 agonist,DAX1 inh-1,NR1D1 modulator,hgDAF-12 ag,DAX1 inh-2
O=C(Nc1ccc(OCC(=O)N2CCOCC2)cc1)Nc1cccc(Cl)c1,-1.3,-1.6,-0.1,1.5,4.0,-0.5
Cc1cccc(N2CCN(C(=S)c3ccc(-c4ccccc4[N+](=O)[O-])o3)CC2)c1,3.0,-0.5,-0.1,0.2,-0.8,2.2
Cc1nn(-c2ccccc2Cl)c(Cl)c1/C=N/Nc1cccc(C(=O)O)c1,4.3,0.4,4.0*,-1.2,10.1,-4.0
COc1cccc(NC=C2C(=O)OC(C)(C)OC2=O)c1,0.8,-1.2,-0.7,4.4,2.1,-1.7
O=C(O)c1cc(-c2ccc3ccccc3n2)nc2ccccc12,5.5,0.2,0.5,3.7,5.6,-0.9
CCC(C)(C)NC(=O)CN(Cc1ccc2c(c1)OCO2)C(=O)CCC(=O)Nc1nccs1,-0.7,-1.4,-0.3,-10.2,0.8,0.8
COc1ccc2sc(N(CCCN(C)C)C(=O)c3ccc(S(=O)(=O)N4CCc5ccccc5C4)cc3)nc2c1,0.9,-0.9,2.3,-3.9,2.4,0.2
CCCCc1nnn2c1C1c3cc(Br)ccc3CCN1C(=O)C2 (stereo unspecified),-2.6,-0.5,-0.6,5.1,-0.7,x
CCOC(=O)c1sc2nc3c(cc2c1N)COC(C(C)C)C3 (stereo unspecified),0.2,-1.1,1.6,16.8,3.2,4.3*
O=C1CCC[C@H]2C[C@H](NCCc3ccncc3)CC[C@]23CCCN13,-0.7,-1.9,x,-6.8,-2.9,x
CC(C)(C)Nc1nc(NCc2cccnc2)nc(N2CCOCC2)n1,-0.8,-1.1,0.6,4.6,-1.5,5.9*
Cc1nc(C)n(CC(=O)N2CCCC(C(=O)c3cccc4ccccc34)C2)n1 (stereo unspecified),1.2,-0.1,1.6,-3.6,11.5*,-0.4
Cc1cc2nc(-c3cccc(Br)c3)c(Cc3ccsc3)n2c(C)c1Br,2.8,0.3,-1.5,0.2,0.1,x
Cn1c(-c2ccccc2[N+](=O)[O-])[n+](C)c2ccccc21,0.4,-0.5,-0.8,-4.3,-2.1,5.0*
[O-][N+](=C(c1ccccc1)c1ccccc1)c1ccccc1,2.5,0.9*,-0.4,-0.4,-0.5,0.9
O=C(NCc1ccco1)OC1CCC12CCC(c1ccccc1)CC2 (stereo unspecified),-0.7,-1.2,x,7.6,2.0,x
CN(C)S(=O)(=O)c1ccc(C(=O)N2CCN(C(=O)C3CCCO3)CC2)cc1 (stereo unspecified),-1.9,-1.3,0.8,-5.0,2.5,-0.2
CC(Sc1nncn1C)C(=O)Nc1ccc2ccccc2c1 (stereo unspecified),1.1,-1.1,2.5,1.8,1.1,4.6*
CN(C)c1ccc(NC(=O)CCCc2ccccc2)cc1,4.8,-0.3,3.0,7.8,11.7*,1.5
C[C@@H](c1ccccc1)N1C[C@@H](COCc2ccccc2)Oc2cc(N3CCC[C@H]3C(N)=O)ccc2S1(=O)=O,1.5,4.2*,0.6,-1.3,2.6,x
c1ccc2occc2c1,1.7,-1.1,0.0,0.8,-0.1,4.3*
O=c1c(-c2cccs2)nc2ccccc2n1C(c1ccccn1)c1nc2ccccc2[nH]1 (stereo unspecified),1.8,-0.4,2.6,-4.3,11.6*,x
COc1ccc(-c2cc(=O)oc3c(C)c(OCc4nn[nH]n4)ccc23)cc1,-0.8,-1.2,0.9,1.4,-1.6,7.3*
O=C(NCCc1ccccc1Cl)[C@@H]1CCCN1C(=O)[C@@H](NC(=O)N1CCOCC1)C1CCCCC1,0.1,-0.2,-0.5,5.3,2.4,x
Cc1cc(N2O[C@]34C=C[C@]25C[C@@H](O)CC[C@]5(C)C3CC[C@]2(C)[C@@H]([C@H](C)/C=C/[C@H](C)C(C)C)CC[C@H]24)no1 (stereo partly specified),4.7,1.0*,1.1,-3.6,2.9,-0.5
COc1ccc(C(=O)Nc2ccc3cn[nH]c3c2)c(OC)c1,1.0,0.9*,1.5,-4.7,-2.1,2.2
Cc1ccc(C(=O)N=c2sccn2C)cc1S(=O)(=O)N1CCOCC1,1.3,-0.3,3.7*,-0.5,5.6,-0.4
N/C(=N/OC(=O)c1ccccc1Cl)c1nonc1N,0.0,-0.5,0.9,0.7,11.7*,3.3
